# JMJD2E inh – qHTS Assay for Inhibitors of Human Jumonji Domain Containing 2E (JMJD2E); Lysine-specific demethylase 4E (Homo sapiens), B2RXH2; Potency, µM (titrated, usually from 57.1 µM), without a hit: at the highest dose activity change, negative = inhibition, actives largely listed as inhibitors; 1.6% of 230,000 active; JMJD2E catalytic domain, FDH-coupled NADH fluorescence (FDH is formaldehyde dehydrogenase);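 also: 0% = wells with enzyme and -100% = buffer wells without enzyme; nearly all actives have a fitted effect of over 50% in size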
# Target sequence (B2RXH2 1-337 limits assumed): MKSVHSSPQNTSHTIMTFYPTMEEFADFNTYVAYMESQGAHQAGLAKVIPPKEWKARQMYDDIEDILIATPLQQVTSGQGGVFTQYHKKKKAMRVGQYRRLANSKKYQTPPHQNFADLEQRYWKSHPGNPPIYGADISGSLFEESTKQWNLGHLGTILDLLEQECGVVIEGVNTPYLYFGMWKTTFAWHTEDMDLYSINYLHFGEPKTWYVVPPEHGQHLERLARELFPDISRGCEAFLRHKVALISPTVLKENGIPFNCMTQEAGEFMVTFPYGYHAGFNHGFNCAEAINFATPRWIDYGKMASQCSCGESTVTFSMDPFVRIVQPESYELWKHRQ
# APEX1 inh – qHTS Assay for Inhibitors of the Human Apurinic/apyrimidinic Endonuclease 1 (APE1). DNA repair nuclease/redox regulator APEX1 (Homo sapiens), P27695. recombinant APE1, TAMRA/BHQ-2 abasic DNA cleavage fluorescence. Potency, µM (doses to about 65.8 µM), for the others: top-dose activity change, negative = inhibition, most hits filed as inhibitors. 0.35% of 350,000 active;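 also: plate controls were vehicle for no effect and reference inhibitor for full effect; nearly all actives have a fitted effect of over 55% in size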
# Target sequence (P27695 whole entry, looked up): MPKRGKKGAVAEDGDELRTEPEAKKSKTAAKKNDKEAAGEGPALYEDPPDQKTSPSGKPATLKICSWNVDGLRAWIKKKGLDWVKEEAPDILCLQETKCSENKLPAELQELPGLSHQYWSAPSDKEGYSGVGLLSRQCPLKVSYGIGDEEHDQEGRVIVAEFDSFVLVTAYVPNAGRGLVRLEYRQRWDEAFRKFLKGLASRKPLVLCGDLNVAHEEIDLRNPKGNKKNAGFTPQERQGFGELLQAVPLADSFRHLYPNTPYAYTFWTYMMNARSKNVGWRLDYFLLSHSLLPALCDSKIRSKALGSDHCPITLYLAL
#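 Step 1: APE1 (0.75 nM) with compound, 15 min RT. Step 2: add 50 nM fluorophore/quencher THF duplex. Step 3: three fluorescence reads 60 s apart (525/598 nm); read 3 minus read 1 = reaction progress.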
# TDP1 inh – qHTS Assay for Inhibitors of Tyrosyl-DNA Phosphodiesterase (TDP1); recombinant TDP1, AlphaScreen DNA substrate cleavage; AID 485290, 2010; Tyrosyl-DNA phosphodiesterase 1 (Homo sapiens), Q9NUW8; 0.28% of 350,000 active; Potency, µM (highest dose often 130 µM), without a hit: top-dose activity change, negative = inhibition, hits mostly inhibitors; also: nearly all actives have a fitted effect of over 40% in size
#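 Recombinant human Tdp1 (E. coli-expressed, 1 nM final) preincubated with compounds 15 min at room temperature, then 5'-biotin/3'-phosphotyrosine-FITC DNA substrate (15 nM final) added for 5 min. AlphaScreen beads (10 ug/ml final) added 10 min; cleavage lowers signal.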
# RECQ1 inh – qHTS Assay for Inhibitors of RecQ-Like Dna Helicase 1 (RECQ1). Potency, µM (doses to about 57.3 µM), inactives show at the highest dose activity, negative = inhibition, most hits filed as inhibitors. 0.54% of 240,000 active. RECQ1 DNA unwinding, red fluorescence kinetic read. ATP-dependent DNA helicase Q1 (Homo sapiens), P46063;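 also: plate controls were vehicle for no effect and no enzyme for full effect; nearly all actives have a fitted effect of over 30% in size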
#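 RECQ1T1 50 nM; forked duplex (20 bp + 30-nt ss tails) 200 nM, ATP 2 mM final; pH 8.0, 2 mM MgCl2, 2.5 ug/ml poly(dI-dC); 15 min compound preincubation; discontinuous kinetic read over 2 h at RT.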
# L3MBTL1 inh – qHTS Assay for the Inhibitors of L3MBTL1. Lethal(3)malignant brain tumor-like protein 1 (Homo sapiens), Q9Y468. AlphaScreen L3MBTL1–H3K9me1 peptide binding. Potency, µM (highest dose often 57.1 µM), for inactives: top-dose activity, negative = inhibition, actives largely listed as inhibitors. 0.66% of 230,000 active. AID 485360, 2010; also: nearly all actives have a fitted effect of over 60% in size
#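 Displacement of a biotinylated histone H3(1-15) peptide monomethylated at Lys9 (75 nM) from L3MBTL1 (50 nM) was measured by AlphaScreen after a 30 min room-temperature compound incubation; cefsulodin titration served as intraplate control.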
# BLM inh – qHTS Assay for Inhibitors of Bloom's syndrome helicase (BLM); recombinant BLM DNA unwinding, fluorescence dequenching; Potency, µM (highest dose often 56.1 µM), inactives show top-dose activity change, negative = inhibition, actives largely listed as inhibitors; 0.2% of 350,000 active; AID 2528, 2010;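 also: plate controls were vehicle for no effect and no enzyme for full effect; nearly all actives have a fitted effect of over 35% in size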
# * = called active by the depositor; i = inactive; ? = inconclusive; · = not tested or not shown; ! = a repeat was not active; [ ] = dose if it differs, or a comment. This excerpt belongs to a sample that is enriched for hits. Unless noted, calls follow the shape of the dose curve; as a rule, active = well fitted curve in the direction sought with a large enough effect; inconclusive = small, poorly fitted or top-dose-only effect, or another doubt; inactive = no such curve, though single readings can be large; an effect the other way counts as inactive or inconclusive. Unless noted, % is scaled to controls: 0 for no effect and ±100 for the full control effect; potency is read from the fitted curve at half-maximal effect.
SMILES,JMJD2E inh,APEX1 inh,TDP1 inh,RECQ1 inh,L3MBTL1 inh,BLM inh
COc1ccc([N+](=O)[O-])cc1NC(=O)Nc1cccc(Cl)c1,-6%,17%,5%,-11%,10%,-4%
CN(C)c1ccc(C(CNS(=O)(=O)c2ccc(Cl)cc2)N2CCCC2)cc1 (stereo not given),·,·,6%,·,·,1%
O=C(Nc1nccs1)c1cc(-c2ccccc2)nc2ccccc12,-9%,-1%,8%,i,-6%,-6%
COc1cc(NC2CCCCC2O)c2nc(-c3ccc(Cl)cc3)ccc2c1 (stereo not given),22µM*,12%,-1%,-18%,25%,-24%
O=c1c2c3c(sc2n(CCN2CCCC2)c(=O)n1Cc1ccco1)CCCCC3,-4%,2%,12%,-3%,-5%,6%
Cc1[nH]c2ccccc2c1/C=N/NS(=O)(=O)c1ccccc1,9%,?,2%,2%,-8%,-11%
O=C(O)CC(C(=O)O)N1C(=O)/C(=C/C=C/c2ccco2)SC1=S (stereo not given),11µM*,1µM*,·,4µM*,1.1µM*,107%
N#CC1=C(S)N(c2ccccc2)C(c2ccc(-c3cc(Cl)ccc3Cl)o2)NC1=O (stereo not given),-10%,10%,-5%,-6%,-13%,-21%
O=C(CN1C(=O)c2ccccc2S1(=O)=O)c1ccc(O)c(O)c1,14µM*,8%,·,2%,·,-1%
COc1ccc(CCNC(=O)C(=O)Nc2ccc(C)cc2)cc1OC,·,·,-5%,·,·,-2%
COC(=O)C1=COC(OC2OC(CO)C(O)C(O)C2O)C2C1C=CC2(O)CO (stereo not given),-5%,7.9µM*,·,-15%,·,-6%
Fc1ccc(N=c2ssnc2Cl)c(F)c1,?,1%,-6%,-1%,-4%,-1%
CCCCCOC(=O)CCN1C(=O)/C(=C2\SC(=S)N(CCC(=O)OCCCCC)C2=O)SC1=S,-1%,0%,7%,1.6µM*,52%,0%
O=C(Cn1c2[n+](c3ccc(C(F)(F)F)cc31)CCCCC2)Nc1ccc(Br)cc1,-29%,0%,7%,-4%,·,-1%
CCOc1ccccc1CN1CCc2nc(N3CCN(C)CC3)ncc2C1,·,·,4%,·,·,6%
CCNC(=O)c1ccc2nc(Cc3ccccc3)oc2c1,·,·,-1%,·,·,2%
COc1ccc2cc(C(C)C(=O)OC(C)C)ccc2c1 (stereo not given),·,9%,79µM*,·,60%,·
COc1cccc(/C=N/NC(=O)c2ccoc2C)c1O,14µM*,2%,7%,-15%,-3%,-8%
Cc1ccsc1/C=N/n1c(-c2ccccn2)n[nH]c1=S,-4%,1%,-3%,2%,32µM*,-10%
O=C(N/N=C/c1ccncc1)c1cccc(NC(=O)c2ccc(Cl)cc2)c1,-10%,21%,0%,-7%,23%,3%
CCc1cccc(C)c1NC(=O)C(C)Sc1nc2c(c(=O)[nH]1)CCCC2 (stereo not given),·,·,6%,·,·,-2%
CN(C)c1ccc(/C=C(\Cl)c2nc3ccccc3s2)cc1,-3%,4%,-3%,2%,10µM*,-14%
CCOc1ccc(C2C(=O)N(C3CCCCCC3)CC(=O)N2CCC2=CCCCC2)cc1OC (stereo not given),·,·,8%,·,·,-8%
O=C(O)C1Nc2c(cccc2C(F)(F)F)C2C=CCC12 (stereo not given),·,17µM*,·,·,·,-7%
O=C(C[C@@H]1C/C=C\C[C@H](NC(=O)OCC2c3ccccc3-c3ccccc32)C(=O)OC[C@H]2CCCN2C1=O)NCCO,·,11µM*,-5%,·,-3%,·
SMILES,JMJD2E inh,APEX1 inh,TDP1 inh,RECQ1 inh,L3MBTL1 inh,BLM inh
CCc1ccccc1NC(=O)CNC(=O)c1ccc(OCc2cn3ccccc3n2)cc1,·,-14%,28µM*,·,-14%,·
O=C(NCc1ccc(Cl)cc1)c1ccc(NC(=O)N2CC3CCCN3c3ccccc32)cc1 (stereo not given),·,·,13%,·,·,-5%
CCN=c1scc(C)n1/N=C/c1ccc(O)c(O)c1O,11µM*,?,6%,25µM*,32µM*,-19%
COc1cc2[nH]c(Cl)c([N+](=O)[O-])c2cc1OC,13µM*,?,·,i,·,?
O=C(NCCCN1CCOCC1)C(=O)N/N=C/c1ccccc1O,11µM*,3%,·,-4%,?,4%
COc1ccc(C[C@@](C)(N)C(=O)O)cc1OC,11µM*,·,-8%[56.1 µM],-4%[25.9 µM],·,-13%[21.4 µM]
Cc1ccccc1C(=O)Nc1ccc(N2CCCC2)cc1,-8%,3%,6%,-1%,-13%,-1%
COc1cc(C=Nc2cccc(C)c2)c(O)c([N+](=O)[O-])c1,-5%,-2%,3%,-1%,-15%,-18%
O=C(NCc1ccccn1)C(=O)N/N=C/c1ccccc1O,6.3µM*,0%,·,24%,·,-2%
O=C1S/C(=C\c2cccs2)C(=O)N1c1ccc(O)cc1,·,6%,·,·,·,-9%
COc1cccc(C2NC(c3cccc(OC)c3O)C(C)C(=O)C2C)c1O (stereo not given),20µM*,2%,-2%,5%,-3%,-3%
CCOc1ccc(C=NNc2ccc(S(=O)(=O)Nc3ccccc3C(=O)O)cc2[N+](=O)[O-])cc1OC,·,17µM*,·,·,?,·
CC1=CC2(O)OCCN(CCO)C2=CC1=O (stereo not given),25µM*,?,·,25µM*,?,?
CCc1ccc(-n2c(C)cc(/C=N/NC(=O)OC)c2C)cc1,10µM*,16%,1%,4%,-4%,-3%
COCCCNC(=S)N/N=C/c1ccccc1O,28µM*,0%,9%,i,?,-5%
Cc1ccc(C2CC(=O)Oc3cc4c(cc32)OCO4)cc1 (stereo not given),·,?,-14%[234 µM],32µM*,·,-18%[75.6 µM]
Cc1csc2nc3cc(C(N)=O)ccc3c(=O)n12,?,-3%,2%,i,·,6%
O=C(O)c1cccc(-c2ccc(/C=N/n3cnc4sc5c(c4c3=O)CCCC5)o2)c1,?,?,18µM*,-3%,·,0%
CCOC(=O)c1ccccc1NC(=O)COC(=O)C1CCCC1,·,-6%,·,·,26%,·
Cc1nc2c(O)cccc2c(=O)[nH]1,13µM*,10%,10%,-4%,·,-8%
CC(C)(c1cc(Br)c(O)c(Br)c1)c1cc(Br)c(O)c(Br)c1,·,-3%,3%,22µM*!,-22%,·
